This is a sample that favours compounds with a hit; in the whole collection about 3.2% have one here.
TROY NFkB inh: blocks TROY-dependent signaling in reporter cells; 360,000 tested, 0.98% active; AID 1347056; inhibition, % at 10 µM; Q293 LMP1-TROYcd NF-kB luciferase reporter, 4 h;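 active = compounds whose plate-normalised and pattern-corrected inhibition of the luciferase reporter signal at the single screening dose is 50% or more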
EWS-Fli block: inhibitors of EWS/Fli oncoprotein transcriptional activity. 350,000 tested, 0.67% active. AID 651661. inhibition, % at 12.6 µM. A673 NR0B1-luciferase reporter, viability-normalised;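 active = mean inhibition of at least 50% after viability correction, with every replicate also passing that limit; inconclusive = mean reaches 50% but only one of two replicates passes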;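 note: firefly luciferase signal divided by Alamar Blue viability fluorescence both relative to DMSO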
TWEAK-Fn14 inh: TWEAK-Fn14 signaling inhibition | TWEAK-stimulated Fn14 reporter cells, luciferase luminescence, 8 h | inhibition, % at 10 µM | 360,000 tested, 2% active | AID 1159606; in the data active = inhibition above about 50%
PAX8 reporter: inhibitors of PAX8 transcriptional activity in RMG-I cells; inhibition, % at 12.6 µM; 360,000 tested, 1.2% active; AID 652154; RMG-I TPO-luciferase reporter, SteadyGlo, 24 h;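 active = mean replicate inhibition at least 60% with every replicate also reaching 60%; inconclusive = only one of the two criteria is met; inactive = mean below 60% and not all replicates reaching 60%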;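 note: luciferase light reporting Pax8 driven TPO promoter activity; plate controls were median of neutral control wells for no effect and mitoxantrone controls for full effect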
LGR2 inh: inhibitors of bursicon-induced Drosophila LGR2 receptor cAMP signaling. HEK293 LGR2, CRE-luciferase, bursicon-stimulated, 4 h. 380,000 tested, 0.35% active. inhibition, % at 9.99 µM;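 active = drop in luminescence signal, shown as inhibition above about 50% in the replicate tests, limit read from the data, passing the limit was not always enough; inconclusive = probably only some replicates passing the limit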;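 note: agonist challenge used bursicon conditioned medium at about half maximal strength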
LMP1 NFkB inh: reduces LMP1-driven NF-kappaB luciferase signal; LMP1-induced NF-kappaB luciferase reporter cells, luminescence; inhibition, % at 12.5 µM; 350,000 tested, 0.69% active; AID 504558; in the data active = inhibition above about 41%; inconclusive = no clear call, values can overlap the other calls;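 note: 0% = neutral control wells and 100% = reference inhibitor control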
Numbers without * were called inactive; ! = repeats disagree.

`Oc1ccccc1N=Nc1nc(-c2ccccc2)c(-c2ccccc2)[nH]1` gave TROY NFkB inh 21.2, TWEAK-Fn14 inh 32.5, LGR2 inh 42.5 and LMP1 NFkB inh 84.2*.
CC(C)(C)c1ccc(-c2cnco2)cc1 was read as TROY NFkB inh 17.0, EWS-Fli block -7.5, TWEAK-Fn14 inh 6.6, PAX8 reporter -1.8, LGR2 inh -4.6 and LMP1 NFkB inh -3.0.
For COc1ccc(N(C(=O)Cc2cccs2)C(C(=O)NC2CCCC2)c2ccncc2)cc1 (stereo not given) the results were TROY NFkB inh -49.5, EWS-Fli block 3.8, TWEAK-Fn14 inh 14.0, PAX8 reporter 20.6, LGR2 inh -14.2 and LMP1 NFkB inh -1.6.
For COc1ccc(NC(=O)N(C)C[C@H]2Oc3c(NS(=O)(=O)c4ccc(F)cc4)cccc3C(=O)N([C@H](C)CO)C[C@H]2C)cc1 the results were EWS-Fli block -6.2, PAX8 reporter 0.4 and LGR2 inh 6.1.
`CCc1cccc(OCC(=O)Nc2ccc(C)c(S(=O)(=O)N3CCCCCC3)c2)c1` gave TROY NFkB inh 39.0, EWS-Fli block 4.2, TWEAK-Fn14 inh 50.4*, PAX8 reporter 33.4, LGR2 inh -75.3 and LMP1 NFkB inh 23.2.
`O=C(Cc1ccncc1)NCC[C@@H]1CC[C@@H](NC(=O)Nc2ccc(F)cc2)[C@@H](CO)O1` gave EWS-Fli block 2.7, PAX8 reporter -6.1 and LGR2 inh -4.3.
For C[C@@H]1CCCCO[C@H](CN(C)CC2CCCCC2)[C@H](C)CN([C@@H](C)CO)C(=O)c2cc(NC(=O)Nc3ccc(F)cc3)ccc2O1 the results were EWS-Fli block 57.9*, PAX8 reporter 8.2 and LGR2 inh 16.4.
For Cc1ccc(/C=N/Nc2nncc(-c3ccccc3)n2)o1 the results were TROY NFkB inh -50.8, EWS-Fli block -60.1, TWEAK-Fn14 inh 4.9, PAX8 reporter -70.2, LGR2 inh -17.6 and LMP1 NFkB inh -15.2.
CCC(=O)N1[C@@H](CO)[C@H](c2ccccc2)C12CN(C(=O)c1ccc(F)cc1)C2 was read as EWS-Fli block -9.7, PAX8 reporter -7.1 and LGR2 inh 12.3.
COc1ccccc1S(=O)(=O)N[C@H]1C=C[C@@H](CC(=O)N2CCN(C)CC2)O[C@@H]1CO was read as EWS-Fli block -6.6, PAX8 reporter -12.4 and LGR2 inh -0.5.
COC(=O)c1cc2ccccc2c(=O)s1 was read as TWEAK-Fn14 inh 85.1* and LMP1 NFkB inh -6.0.
For COCCCn1cnnc1SCC(=O)Nc1ccc(S(=O)(=O)N2CCCC2)cc1 the results were TROY NFkB inh -9.7, TWEAK-Fn14 inh -22.5 and LMP1 NFkB inh 59.7*.
Screening COc1ccc(N2C3=[N+](CC2(C)O)c2ccccc2CC3)cc1 (stereo not given) returned TROY NFkB inh -20.8, EWS-Fli block 1.1, TWEAK-Fn14 inh -27.7, LGR2 inh -40.6 and LMP1 NFkB inh 69.3*.
CCN(CC)S(=O)(=O)c1ccc(NC(=O)Nc2cccc(C(F)(F)F)c2)cc1 was read as TROY NFkB inh 57.6*, TWEAK-Fn14 inh 76.4* and LMP1 NFkB inh 26.8.
`Cc1cccc(Cn2c(O)c(N=NC(=S)Nc3ccccc3F)c3ccccc32)c1` gave TROY NFkB inh -12.6, EWS-Fli block 31.5, TWEAK-Fn14 inh 4.0, PAX8 reporter 28.0, LGR2 inh -11.0 and LMP1 NFkB inh 38.6.
`O=C(c1ccncc1)N1CCN(c2cc(-c3ccccc3)nc3cc(-c4cccc(Cl)c4)nn23)CC1` gave TROY NFkB inh 22.6, EWS-Fli block 19.9, TWEAK-Fn14 inh 69.7*, PAX8 reporter 68.2*, LGR2 inh -12.0 and LMP1 NFkB inh 12.3.
COCCn1c(C)cc(C(=O)COC(=O)c2ccc(Cl)c(S(N)(=O)=O)c2)c1C was read as TROY NFkB inh 9.8, EWS-Fli block -44.5, TWEAK-Fn14 inh 72.2*, PAX8 reporter -171.7, LGR2 inh 37.4 and LMP1 NFkB inh 6.5.
Screening CC(C)CCNC(=O)C1CCN(S(=O)(=O)c2ccc3c(c2)CC(C)N3C(=O)C2CC2)CC1 (stereo not given) returned TROY NFkB inh -1.7, TWEAK-Fn14 inh -5.8, PAX8 reporter -2.0, LGR2 inh -14.3 and LMP1 NFkB inh 54.3*.
Screening COc1ccc2oc(=O)c(C(=O)Nc3cccc(C(C)=O)c3)cc2c1 returned TROY NFkB inh -25.6, EWS-Fli block -59.4, TWEAK-Fn14 inh -40.8, PAX8 reporter -23.6, LGR2 inh -41.2 and LMP1 NFkB inh -0.5.
Screening Cc1ccc(CNC(=O)c2ccc3c(=O)c(O)c(-c4ccc(C)cc4)[nH]c3c2)cc1 returned TROY NFkB inh 8.1, EWS-Fli block 8.7, TWEAK-Fn14 inh -2.0, PAX8 reporter 70.0*, LGR2 inh 29.2 and LMP1 NFkB inh -76.8.
COC(=O)c1sccc1NC(=O)Nc1ccc(C(C)=O)cc1 was read as TROY NFkB inh 36.7, EWS-Fli block -1.5, TWEAK-Fn14 inh 59.1*, PAX8 reporter -16.5, LGR2 inh -52.8 and LMP1 NFkB inh -10.3.
COc1cccc(S(=O)(=O)Nc2ccc3c(c2)[C@H]2C[C@@H](CC(=O)NCc4ccc(Cl)cc4)O[C@H](CO)[C@H]2O3)c1 was read as EWS-Fli block 31.9, PAX8 reporter 63.4* and LGR2 inh -3.3.
Screening C/C(=C\c1ccccc1F)C(=O)c1c(C)cc(C)[nH]c1=O returned TROY NFkB inh -2.7, EWS-Fli block 11.8, TWEAK-Fn14 inh 30.8, PAX8 reporter -24.0, LGR2 inh 9.2 and LMP1 NFkB inh 1.6.
COc1cccc(NC(=O)C2CCN(c3cnccn3)CC2)c1 was read as TROY NFkB inh -1.8, EWS-Fli block -6.2, TWEAK-Fn14 inh 98.2*, PAX8 reporter 10.0, LGR2 inh 2.9 and LMP1 NFkB inh -5.1.
Screening CN1/C(=C\C(=O)c2ccco2)C(C)(C)c2ccccc21 returned TROY NFkB inh 35.6, EWS-Fli block -5.7, TWEAK-Fn14 inh 61.1*, LGR2 inh 24.6 and LMP1 NFkB inh 6.8.
CO[C@H](CN(C)S(=O)(=O)c1ccc(Cl)cc1)[C@H](C)CN(C(=O)Nc1ccccc1F)[C@H](C)CO was read as EWS-Fli block 1.1 and LGR2 inh -16.8.
`COC(=O)c1ccccc1S(=O)(=O)NNC(=O)Nc1ccccc1` gave TROY NFkB inh 32.7, EWS-Fli block 25.0, TWEAK-Fn14 inh 68.8*, PAX8 reporter -2.6, LGR2 inh 58.1* and LMP1 NFkB inh 19.0.
`C[C@@H]1CN([C@@H](C)CO)C(=O)c2cc(NC(=O)Nc3cccc4ccccc34)ccc2O[C@@H](C)CCCCO[C@H]1CN(C)CC1CC1` gave EWS-Fli block -3.4, PAX8 reporter -2.0 and LGR2 inh -1.4.
Screening Cc1ccc2cc3c(N)c(C(=O)Nc4c(C)[nH]c(=O)[nH]c4=O)sc3nc2c1 returned TROY NFkB inh -9.4, TWEAK-Fn14 inh 10.9, PAX8 reporter 19.8, LGR2 inh -15.4 and LMP1 NFkB inh 2.4.

Screens deposited in PubChem by several laboratories.
